Vaccinia mCherry = inhibitors of vaccinia virus infection (mCherry reporter signal); Vaccinia virus mCherry reporter infection, fluorescence; Potency, µM (highest dose often 36.5 µM), for inactives: at the highest dose activity change, negative = inhibition, most hits filed as inhibitors; 310,000 compounds, 0.63% hits; AID 720579; calls by dose curve; tested in A549 cells; also: potency is read from the fitted curve at half-maximal effect; nearly all actives have a fitted effect of over 35% in size
FMDV inh = foot and mouth disease virus antiviral activity | AID 1159524 | Potency, µM (highest dose often 57.9 µM), for the others: at the top dose activity change, negative = inhibition, actives largely listed as inhibitors | FMDV antiviral cell-based qHTS | 410,000 compounds, 1.2% hits; calls by dose curve; tested in HEK293T cells; also: read-out not given here; potency is read from the fitted curve at half-maximal effect; nearly all actives have a fitted effect of over 45% in size
HCV inh = inhibitors of hepatitis C virus infection; 340,000 compounds, 3.4% hits; Potency, µM (highest dose often 41.8 µM), for inactives: at the highest dose activity change, negative = inhibition, actives largely listed as inhibitors; Huh7.5.1 HCVcc-Cre infection, luciferase reporter, 44 h; active = well fitted inhibition curve with a large enough effect; inconclusive = small, poorly fitted or top-dose-only effect, or another doubt; inactive = no such curve, though single readings can be large or run the other way; also: potency is read from the fitted curve at half-maximal effect
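Infectious HCVcc-Cre (~0.5 moi) was added to cells just after compound, with cells seeded 4 h earlier at 1,000 per well. Luciferase activity after 44 h culture reported infection; substrate was incubated 15 min at room temperature before reading.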
Vaccinia Venus = inhibitors of vaccinia virus (Venus reporter) | Potency, µM (top dose mostly 36.5 µM), without a hit: top-dose activity change, negative = inhibition, most hits filed as inhibitors | AID 720580 | Vaccinia virus Venus reporter expression, fluorescence | 330,000 compounds, 0.46% hits; calls by dose curve; tested in A549 cells; also: potency is read from the fitted curve at half-maximal effect; nearly all actives have a fitted effect of over 30% in size
HCMV inh = inhibitors of human cytomegalovirus | HFF cells, HCMV-luciferase reporter, 72 h; hits give low values | activity change, negative = inhibition, % at 57.5 µM | 410,000 compounds, 4.5% hits | AID 1259415; in the data active = activity change below about -60%; inconclusive = no clear call, values can overlap the other calls; inactive = above about -39%
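HFF cells seeded 16 h at 37C, treated with compounds, infected with luciferase-reporter HCMV at MOI 1 PFU/cell; luciferase read at 72 h post infection, normalized to buffer-only and Salinomycin controls.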
The depositor's hits bear a star; ! = not active in a repeat. Compounds with a hit are over-represented: about 7.3% of the library has one in this group of screens. % is scaled to controls: 0 for no effect and ±100 for the full control effect.

How did CCC(=O)Nc1ccc(/C=C(\C(C)=O)C(=O)c2ccccc2)cc1 do in these assays?
Vaccinia mCherry: inactive; FMDV inh: 28µM*; HCV inh: -21%; Vaccinia Venus: -19%; HCMV inh: -25

How did COc1ccccc1CNC(=O)C1CCCN(S(=O)(=O)c2ccc3c(c2)oc(=O)n3C)C1 (configuration not stated) do in these assays?
Vaccinia mCherry: -21%; FMDV inh: 0%; Vaccinia Venus: -25%; HCMV inh: -8

What do the screens show for `O=S(=O)(c1cccc2cccnc12)N1CCCCC1`?
Vaccinia mCherry: -13%; FMDV inh: 4%; HCV inh: 27%; Vaccinia Venus: -6%; HCMV inh: 12

How did CC[C@]12c3[nH]c4ccccc4c3CCN1C(=O)C(CC(=O)NCCc1ccccn1)C[C@@H]2C(=O)N1CCN(C(=O)c2ccco2)CC1 (some centres not stated) do in these assays?
Vaccinia mCherry: inactive; FMDV inh: -1%; HCV inh: 0.56µM*; Vaccinia Venus: -15%; HCMV inh: 5

What do the screens show for `CCCNC(=O)c1ccc(Cn2cc(-c3ccc(C)cc3)ncc2=O)cc1`?
HCMV inh: 8

How did COc1ccc(-n2nc(C(=O)NCC(=O)NCc3ccc(F)cc3)c3ccccc3c2=O)cc1OC do in these assays?
Vaccinia mCherry: -29%; FMDV inh: inconclusive; HCV inh: 13µM*; Vaccinia Venus: inconclusive; HCMV inh: -18

Results for COc1cccc(S(=O)(=O)Nc2ccc3c(c2)[C@@H]2C[C@@H](CC(=O)NCc4ccc(Cl)cc4)O[C@@H](CO)[C@@H]2O3)c1 ?
Vaccinia mCherry: -23%; FMDV inh: -24%; Vaccinia Venus: -19%; HCMV inh: -78*

Results for COc1ccc(/C=C/c2cccc[n+]2C)c(O)c1 ?
FMDV inh: 13%; HCV inh: 8.9µM*; HCMV inh: -32

What do the screens show for `CCSc1nnc2nc(C)cc(C)n12`?
Vaccinia mCherry: inactive; FMDV inh: -14%; HCV inh: 6%; Vaccinia Venus: -1%; HCMV inh: 55

Results for O=C(Nc1cccc(C(F)(F)F)c1)c1cc(CN2CCOCC2)on1 ?
Vaccinia mCherry: -10%; FMDV inh: -4%; Vaccinia Venus: -9%; HCMV inh: -3

How did CC(C)Oc1ccc(C(=O)OCC(=O)NC(=O)NC2CCCC2)cc1 do in these assays?
FMDV inh: 0%; HCV inh: -14%; HCMV inh: -26

What do the screens show for `CC1Cc2ccccc2N1CC(=O)Nc1cc(S(=O)(=O)N2CCOCC2)ccc1Cl` (configuration not stated)?
Vaccinia mCherry: -14%; FMDV inh: -2%; Vaccinia Venus: -17%; HCMV inh: 16

Results for COc1cccc(NC(=O)Nc2cccn(Cc3ccc(C)cc3)c2=O)c1 ?
FMDV inh: inconclusive; HCV inh: 11µM*; HCMV inh: inconclusive

What do the screens show for `O=[N+]([O-])c1ccc(NN=CC2CCCCCC2)c([N+](=O)[O-])c1`?
Vaccinia mCherry: 0%; FMDV inh: -18%; Vaccinia Venus: 0%; HCMV inh: 25

How did CN(C)CCC(c1ccccc1)c1ccccn1 (configuration not stated) do in these assays?
Vaccinia mCherry: -14%; FMDV inh: -12%; HCV inh: 5µM*!; Vaccinia Venus: -8%; HCMV inh: -9

What do the screens show for `CCOC(=O)c1[nH]c2c(c1C)C(=O)CC(c1ccc(OCC)c(OC)c1)C2` (configuration not stated)?
FMDV inh: 0%; HCV inh: inconclusive; Vaccinia Venus: -33%; HCMV inh: -14

Results for CC(=O)Nc1ccccc1NC(=O)c1ccc(C)cc1C ?
Vaccinia mCherry: -7%; FMDV inh: -2%; HCV inh: 1%; Vaccinia Venus: 0%; HCMV inh: -63*

What do the screens show for `O=C(NCCOC(=O)c1ccc(C(=O)OCCNC(=O)c2cccnc2)s1)c1cccnc1`?
FMDV inh: 0%; HCV inh: 22µM*; HCMV inh: -5

Bioassay records deposited in PubChem by National Center for Advancing Translational Sciences (NCATS).
